About 7,900 targets were measured; listed, in parts, are those with a hit and a random draw of the rest. About 0.6% of all pairs of compound and target were hits.
Tests used:
Experiment in all cases: log2 fold change, soluble protein after heating vs DMSO (PISA); higher = thermal stabilisation; K562 cells, 10 uM, 30 min; active = over 0.2 and 3.5 SD of the protein, either way, in both replicates (recomputed)
[1] = compound: C1=CC=C(C=C1)[C@H](COC2=CC3=C(C=C2)NC(=O)N3)NC(=O)C4=CC=CN(C4=O)CC5=CC(=C(C=C5)F)F
Procedure, shortened: (§1)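 Quantification of soluble protein used TMTpro 16plex LC-MS/MS, with channel sums equalised. Samples were the supernatant after 21,000xg for 90 min of pooled aliquots from K562 cells (2×10^6 cells/mL) treated with 10 μM compound for 30 min, heated for 3 min over 48°C-58°C, and extracted in PBS with 0.5% NP-40 at 4°C. Values, from duplicates, describe thermal stability against control samples on a log2 fold-change scale.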

[2] = compound: CC1=C(SC2=C1C(=N[C@H](C3=NN=C(N32)C)CC(=O)N)C4=CC=C(C=C4)Cl)C
Procedure, shortened: as §1

[3] = compound: CC1=C2C(=CC=C1)N=C(N(C2=O)C3=CC=CC=C3C)CN4C=NC5=C(N=CN=C54)N
Procedure, shortened: as §1

[4] = compound: Cc1sc2c(c1C)C(c1ccc(Cl)cc1)=N[C@@H](CC(=O)OC(C)(C)C)c1nnc(C)n1-2
Procedure, shortened: as §1

[5] = compound: c1ccc([C@@H]2C[C@H]2NC2CCNCC2)cc1
Procedure, shortened: as §1

Measured: log2 fold change

TRIM23 (UniProt P36406)
UniProt P36406, sequence (P36406 whole entry, looked up): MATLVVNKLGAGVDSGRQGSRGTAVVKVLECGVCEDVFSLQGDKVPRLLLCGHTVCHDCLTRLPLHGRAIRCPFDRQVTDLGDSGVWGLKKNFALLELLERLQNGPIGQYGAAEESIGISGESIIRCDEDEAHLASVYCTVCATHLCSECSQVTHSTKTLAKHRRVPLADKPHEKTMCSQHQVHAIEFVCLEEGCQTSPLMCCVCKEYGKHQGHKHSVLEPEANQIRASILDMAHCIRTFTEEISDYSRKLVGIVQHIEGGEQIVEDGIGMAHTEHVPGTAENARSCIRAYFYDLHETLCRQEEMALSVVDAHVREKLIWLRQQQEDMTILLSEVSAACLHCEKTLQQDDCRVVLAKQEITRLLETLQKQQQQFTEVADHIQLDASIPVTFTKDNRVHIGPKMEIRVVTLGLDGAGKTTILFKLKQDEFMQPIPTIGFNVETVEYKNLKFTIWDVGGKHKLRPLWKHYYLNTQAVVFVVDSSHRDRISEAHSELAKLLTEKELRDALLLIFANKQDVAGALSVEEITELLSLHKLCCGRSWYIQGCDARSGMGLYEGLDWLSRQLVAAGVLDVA
inactive: [1] 0.023 | [2] 0.122 | [3] 0.049 | [4] -0.096 | [5] -0.05

TNPO2 (UniProt O14787)
UniProt O14787, sequence (O14787 whole entry, looked up): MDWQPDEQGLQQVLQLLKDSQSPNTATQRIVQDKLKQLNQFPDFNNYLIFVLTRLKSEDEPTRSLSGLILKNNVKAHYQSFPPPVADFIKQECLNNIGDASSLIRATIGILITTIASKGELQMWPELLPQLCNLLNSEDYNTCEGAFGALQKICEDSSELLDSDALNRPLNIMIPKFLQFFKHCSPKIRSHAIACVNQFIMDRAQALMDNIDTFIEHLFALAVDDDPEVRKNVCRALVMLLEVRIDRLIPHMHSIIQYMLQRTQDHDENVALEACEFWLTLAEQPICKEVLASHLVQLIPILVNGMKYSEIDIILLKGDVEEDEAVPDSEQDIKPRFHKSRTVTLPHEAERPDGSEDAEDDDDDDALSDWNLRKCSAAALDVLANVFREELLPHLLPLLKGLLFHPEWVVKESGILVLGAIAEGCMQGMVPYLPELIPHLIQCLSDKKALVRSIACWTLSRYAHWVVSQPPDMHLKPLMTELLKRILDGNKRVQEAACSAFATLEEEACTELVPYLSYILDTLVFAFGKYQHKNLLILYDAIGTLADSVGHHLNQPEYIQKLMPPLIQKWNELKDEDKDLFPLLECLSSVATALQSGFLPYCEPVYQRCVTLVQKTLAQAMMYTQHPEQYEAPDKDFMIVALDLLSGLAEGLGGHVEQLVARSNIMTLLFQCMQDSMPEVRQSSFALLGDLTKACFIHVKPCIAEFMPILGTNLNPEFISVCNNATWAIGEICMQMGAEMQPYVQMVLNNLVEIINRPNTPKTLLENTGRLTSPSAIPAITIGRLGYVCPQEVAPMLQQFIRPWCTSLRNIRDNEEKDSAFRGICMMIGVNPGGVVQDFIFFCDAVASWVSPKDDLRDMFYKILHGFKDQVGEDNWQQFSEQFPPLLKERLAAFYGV
inactive: [1] -0.067 | [2] 0.03 | [3] 0.158 | [4] -0.051 | [5] -0.005

TUBAL3 (UniProt A6NHL2)
inactive: [1] -0.196 | [2] -0.012 | [3] 0.096 | [4] -0.051 | [5] 0.029

TMEM263 (UniProt Q8WUH6)
inactive: [1] -0.152 | [2] 0.047 | [3] 0.156 | [4] -0.072 | [5] -0.031

TMTC3 (UniProt Q6ZXV5)
UniProt Q6ZXV5, sequence (Q6ZXV5 whole entry, looked up): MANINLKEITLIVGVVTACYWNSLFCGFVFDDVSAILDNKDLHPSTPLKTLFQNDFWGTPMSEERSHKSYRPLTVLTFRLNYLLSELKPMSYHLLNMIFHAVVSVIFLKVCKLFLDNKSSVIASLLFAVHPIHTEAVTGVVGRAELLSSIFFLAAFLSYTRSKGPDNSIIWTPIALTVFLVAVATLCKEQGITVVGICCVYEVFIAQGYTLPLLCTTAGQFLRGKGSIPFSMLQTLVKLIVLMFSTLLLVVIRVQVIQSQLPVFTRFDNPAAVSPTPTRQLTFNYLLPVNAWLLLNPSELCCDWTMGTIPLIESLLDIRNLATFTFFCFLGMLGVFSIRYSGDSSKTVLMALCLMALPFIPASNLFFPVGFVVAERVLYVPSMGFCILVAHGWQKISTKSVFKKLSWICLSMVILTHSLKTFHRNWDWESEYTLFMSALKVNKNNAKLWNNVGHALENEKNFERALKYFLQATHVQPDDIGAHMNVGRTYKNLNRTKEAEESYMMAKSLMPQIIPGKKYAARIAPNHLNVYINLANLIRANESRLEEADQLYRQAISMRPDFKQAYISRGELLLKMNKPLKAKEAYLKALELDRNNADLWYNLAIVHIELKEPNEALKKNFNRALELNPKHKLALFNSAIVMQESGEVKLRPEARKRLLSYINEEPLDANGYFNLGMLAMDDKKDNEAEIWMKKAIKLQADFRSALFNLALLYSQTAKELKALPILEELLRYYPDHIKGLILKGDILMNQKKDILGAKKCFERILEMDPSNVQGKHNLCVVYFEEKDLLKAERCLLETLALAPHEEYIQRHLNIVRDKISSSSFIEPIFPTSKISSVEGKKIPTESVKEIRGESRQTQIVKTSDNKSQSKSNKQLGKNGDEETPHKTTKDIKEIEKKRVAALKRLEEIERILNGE
inactive: [1] -0.012 | [2] 0.019 | [3] 0.011 | [4] -0.034 | [5] 0.005

UTP14A (UniProt Q9BVJ6)
inactive: [1] 0.039 | [2] -0.276 | [3] -0.154 | [4] 0.124 | [5] 0.029

TMEM63B (UniProt Q5T3F8)
UniProt Q5T3F8, sequence (Q5T3F8 whole entry, looked up): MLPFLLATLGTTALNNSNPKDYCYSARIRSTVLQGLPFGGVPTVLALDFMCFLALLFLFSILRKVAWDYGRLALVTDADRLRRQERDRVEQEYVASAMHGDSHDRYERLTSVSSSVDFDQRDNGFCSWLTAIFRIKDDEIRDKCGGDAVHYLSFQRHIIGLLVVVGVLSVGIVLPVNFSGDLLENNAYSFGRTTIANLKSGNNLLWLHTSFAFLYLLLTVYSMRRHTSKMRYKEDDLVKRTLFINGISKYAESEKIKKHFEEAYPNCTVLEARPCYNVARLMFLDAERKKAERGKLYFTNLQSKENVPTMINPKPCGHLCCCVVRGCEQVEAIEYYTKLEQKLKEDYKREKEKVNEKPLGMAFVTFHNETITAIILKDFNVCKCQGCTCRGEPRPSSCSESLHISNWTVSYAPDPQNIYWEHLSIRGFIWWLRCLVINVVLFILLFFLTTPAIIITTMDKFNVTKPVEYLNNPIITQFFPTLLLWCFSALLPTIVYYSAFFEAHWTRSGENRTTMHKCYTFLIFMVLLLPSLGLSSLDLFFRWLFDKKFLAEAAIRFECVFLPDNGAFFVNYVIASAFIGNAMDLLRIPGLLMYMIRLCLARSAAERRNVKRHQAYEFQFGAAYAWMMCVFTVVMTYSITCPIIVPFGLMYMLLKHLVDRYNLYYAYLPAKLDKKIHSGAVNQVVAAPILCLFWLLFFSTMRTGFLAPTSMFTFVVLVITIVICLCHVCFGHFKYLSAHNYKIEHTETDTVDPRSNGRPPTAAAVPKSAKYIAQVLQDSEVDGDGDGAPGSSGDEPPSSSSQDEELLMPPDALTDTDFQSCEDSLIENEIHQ
inactive: [1] 0.059 | [2] -0.005 | [3] -0.099 | [4] -0.036 | [5] -0.04

VPS51 (UniProt Q9UID3)
UniProt Q9UID3, sequence (Q9UID3 whole entry, looked up): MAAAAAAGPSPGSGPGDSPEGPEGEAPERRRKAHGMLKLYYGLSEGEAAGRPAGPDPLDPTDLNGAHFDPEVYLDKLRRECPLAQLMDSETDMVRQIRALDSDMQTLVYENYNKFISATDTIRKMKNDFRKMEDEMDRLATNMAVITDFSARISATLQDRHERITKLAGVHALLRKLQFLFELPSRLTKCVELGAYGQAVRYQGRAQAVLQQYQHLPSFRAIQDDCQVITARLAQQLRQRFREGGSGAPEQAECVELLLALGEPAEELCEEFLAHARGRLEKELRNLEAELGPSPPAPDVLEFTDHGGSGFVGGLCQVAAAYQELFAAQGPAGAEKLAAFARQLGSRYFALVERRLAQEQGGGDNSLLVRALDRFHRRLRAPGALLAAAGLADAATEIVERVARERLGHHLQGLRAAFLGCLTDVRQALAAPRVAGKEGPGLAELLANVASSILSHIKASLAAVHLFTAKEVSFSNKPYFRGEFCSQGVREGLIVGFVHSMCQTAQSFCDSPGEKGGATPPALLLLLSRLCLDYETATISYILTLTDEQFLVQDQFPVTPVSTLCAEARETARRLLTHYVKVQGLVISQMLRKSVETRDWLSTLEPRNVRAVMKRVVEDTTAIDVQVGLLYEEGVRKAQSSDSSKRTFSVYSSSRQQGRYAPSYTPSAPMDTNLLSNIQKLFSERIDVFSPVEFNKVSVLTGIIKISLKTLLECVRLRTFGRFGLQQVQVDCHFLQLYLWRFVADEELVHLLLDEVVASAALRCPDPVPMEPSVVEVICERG
inactive: [1] -0.047 | [2] 0.026 | [3] 0.047 | [4] -0.048 | [5] -0.044

VPS52 (UniProt Q8N1B4)
UniProt Q8N1B4, sequence (Q8N1B4 whole entry, looked up): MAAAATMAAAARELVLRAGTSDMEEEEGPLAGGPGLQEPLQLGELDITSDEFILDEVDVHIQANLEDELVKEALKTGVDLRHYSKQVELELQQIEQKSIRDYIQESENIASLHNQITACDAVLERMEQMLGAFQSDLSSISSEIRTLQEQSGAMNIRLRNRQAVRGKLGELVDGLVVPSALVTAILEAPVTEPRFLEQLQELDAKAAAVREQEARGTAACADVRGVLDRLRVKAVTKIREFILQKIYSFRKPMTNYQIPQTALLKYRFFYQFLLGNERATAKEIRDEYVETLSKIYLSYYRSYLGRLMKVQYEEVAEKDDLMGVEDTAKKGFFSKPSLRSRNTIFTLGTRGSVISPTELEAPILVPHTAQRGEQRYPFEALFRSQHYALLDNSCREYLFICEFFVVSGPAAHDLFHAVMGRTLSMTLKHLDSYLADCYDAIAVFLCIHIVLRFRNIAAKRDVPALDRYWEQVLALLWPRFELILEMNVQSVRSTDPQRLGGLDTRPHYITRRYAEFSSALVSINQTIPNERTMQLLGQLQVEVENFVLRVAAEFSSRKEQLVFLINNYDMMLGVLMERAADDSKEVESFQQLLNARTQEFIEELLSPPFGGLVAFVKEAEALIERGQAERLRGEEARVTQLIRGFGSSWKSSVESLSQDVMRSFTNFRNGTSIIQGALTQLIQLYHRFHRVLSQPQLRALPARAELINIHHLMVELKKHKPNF
inactive: [1] 0.068 | [2] 0.036 | [3] 0.137 | [4] -0.057 | [5] -0.028
